PubChem BioAssay (NCATS)
Inconclusive results are not listed. The source made the active and inactive calls. The call rests on the fitted dose curve; in most records, active means well fitted inhibition curve with a large enough effect; inconclusive means small, poorly fitted or top-dose-only effect; inactive means no such curve, though single readings can be large or run the other way.

What follows are compounds tested on Zika virus NS2B-NS3 protease (linked construct) (assay: Primary screen NINDS Rhodamine qHTS for Zika virus inhibitors (AID 1347160; further: nearly all actives have a fitted effect of over 55% in size)). Conditions: purified NS2B-NS3 protease, Rhodamine110 substrate fluorescence; series mostly up to 57.1 µM; activity change, negative = inhibition: at the top concentration.
Procedure, shortened: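 Percent inhibition, normalized to uninhibited and enzyme-free controls, is fitted to a 4-parameter Hill equation. Fluorescence change comes from a 15-min cleavage of 1.5 microM bis-peptide Rhodamine110 substrate by 25 nM linked NS2B-NS3 at room temperature.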
On the % scale 0 is the no-effect control and ±100 the full control effect; potency means the concentration at half of the fitted maximal effect.

Row | Structure (SMILES) | activity change, negative = inhibition | outcome | Potency
1 | O=C(COc1ccc2ccccc2c1Br)Nc1cccnc1 | 24.3% (inactive) | – | –
2 | Cc1cnn(-c2ccccc2)c1NC(=O)COCc1ccccc1 | – | inactive | –
3 | COc1cc2c(NC3CCN(C(C)C)CC3)nc(N3CCC(F)(F)CC3)nc2cc1OCCCN1CCCC1 | 24.4% (inactive) | – | –
4 | CC1CCC/C=C/C(=O)c2c(O)cc(O)cc2CC(=O)O1 (centres undefined) | -16.6% (inactive) | – | –
5 | Cc1cc(-c2cnc(N)c3c(-c4ccc5scnc5c4)csc23)n(C)n1 | -0.913% (inactive) | – | –
6 | Cn1ccc(NC(=O)c2cc(Oc3ccc(C(=O)N4CCC4)c(F)c3)c3c(c2)OC(C)(C)C3)n1 | – | inactive | –
7 | CS/C=C/C(=O)O[C@@H]1CCC2=CC(=O)C(=C(C)C)C[C@]2(C)[C@H]1C | -5.56% [at 33.1 µM] (inactive) | – | –
8 | O=C(Nc1ccc(C(O)(C(F)(F)F)C(F)(F)F)cc1)c1ccc(C(F)(F)F)cc1 | 1.05% (inactive) | – | –
9 | CN(C)C(=O)COC(=O)c1cc(-c2ccc(C3CCNCC3)cc2)c2ccc(-c3ccc(C(F)(F)F)cc3)cc2c1 | 635% (inactive) | – | –
10 | CCC/C=C/C(=O)O[C@H]1CC(C)(C)CC2[C@@]13[C@H](O)C[C@]1(C)[C@@]2(CCC2[C@@]4(C)CC[C@H](O[C@@H]5O[C@H](C(=O)O)[C@@H](O)[C@H](O[C@@H]6O[C@H](CO)[C@H](O)[C@H](O)[C@H]6O[C@@H]6O[C@@H](C)[C@H](O)[C@@H](O)[C@H]6O[C@@H]6OC[C@](O)(CO)[C@H]6O)[C@H]5O[C@@H]5O[C@H](CO)[C@H](O)[C@H](O)[C@H]5O)C(C)(C)C4CC[C@]21C)O[C@H]3O (some centres undefined) | -24.8% [at 10.7 µM] (inactive) | – | –
11 | CC(NC(=O)Cc1cc(F)cc(F)c1)C(=O)NC1C(=O)N(C)c2ccccc2-c2ccccc21 (centres undefined) | 109% (inactive) | – | –
12 | Cc1c(NC(=O)c2cc3c(s2)CCCC3)cccc1-c1cn(C)c(=O)c(Nc2ccc(C3C(=O)N(C)CCN3C)cc2)n1 (centres undefined) | -5.49% (inactive) | – | –
13 | C[C@H]1CC[C@@]2(OC1)O[C@H]1CC3[C@@H]4CC[C@@H]5C[C@@H](O[C@@H]6O[C@H](CO)[C@@H](O[C@@H]7O[C@H](CO[C@@H]8OC[C@@H](O)[C@H](O)[C@H]8O)[C@@H](O[C@@H]8O[C@H](CO)[C@H](O)[C@H](O)[C@H]8O)[C@H](O)[C@H]7O)[C@H](O)[C@H]6O)CC[C@]5(C)C4CC[C@]3(C)[C@H]1[C@@H]2C (some centres undefined) | -15.8% [at 15.1 µM] (inactive) | – | –
14 | CN1c2c(nc(N)[nH]c2=O)NC[C@@H]1CNc1ccc(C(=O)N[C@@H](CCC(=O)O)C(=O)O)cc1 | 34.7% (inactive) | – | –
15 | Clc1ccc(Nc2nc3ccccc3c3nc(C4CCCCC4)[nH]c23)cc1Cl | – | inactive | –
16 | C/C=C(\C)C(=O)O[C@H]1C=C(CO)C(=O)[C@H](OC(C)=O)[C@H]1C(C)C | -10.4% [at 33.1 µM] (inactive) | – | –
17 | CC(C)S(=O)(=O)Nc1ccc(F)c(C(=O)c2c[nH]c3ncc(-c4cccnc4)cc23)c1F | -22.5% (inactive) | – | –
18 | COc1cc2c(cc1OC(C)C)[C@H](c1ccc(Cl)cc1)N(c1ccc(N(C)CC3CCC(N4CCN(C)C(=O)C4)CC3)cc1)C(=O)C2 (some centres undefined) | 16.4% (inactive) | – | –
19 | CO[C@H]1O[C@@H]2O[C@@]3(C)CCC4[C@H](C)CCC([C@H]1C)[C@]42OO3 (some centres undefined) | 13.3% (inactive) | – | –
20 | O=C(NCc1cccs1)c1cc2nc(-c3ccco3)cc(C(F)(F)Cl)n2n1 | -5.25% (inactive) | – | –

Row | Structure (SMILES) | activity change, negative = inhibition | outcome | Potency
21 | CCOC(=O)c1ccc(OCCC2CCN(c3ccc(C)nn3)CC2)cc1 | -14.2% (inactive) | – | –
22 | C[C@@H](O[C@H]1OCCN(Cc2nn(P(=O)(O)O)c(=O)[nH]2)[C@H]1c1ccc(F)cc1)c1cc(C(F)(F)F)cc(C(F)(F)F)c1 | -1.33% [at 33.1 µM] (inactive) | – | –
23 | CN(C)c1cccc(Oc2cnc(Nc3cccc(O)c3)nc2)c1 | 8.97% (inactive) | – | –
24 | CC(C)C[C@@H](N)C(=O)N[C@H]1C(=O)N[C@@H](CC(N)=O)C(=O)N[C@H]2C(=O)N[C@H]3C(=O)N[C@H](C(=O)N[C@H](C(=O)O)c4cc(O)cc(O)c4-c4cc3ccc4O)[C@H](O)c3ccc(c(Cl)c3)Oc3cc2cc(c3O[C@@H]2O[C@H](CO)[C@@H](O)[C@H](O)[C@H]2O[C@H]2C[C@](C)(N)[C@H](O)[C@H](C)O2)Oc2ccc(cc2Cl)[C@H]1O | -3.66% [at 33.1 µM] (inactive) | – | –
25 | CC(F)(F)CN1CCOc2c(nn(-c3ccccc3Cl)c2-c2ccc(Cl)cc2)C1=O | -10.1% (inactive) | – | –
26 | O=C1COc2nccc(-c3ccccc3F)c2CN1Cc1cc(C(F)(F)F)cc(C(F)(F)F)c1 | -18.5% (inactive) | – | –
27 | Nc1ncnc2c1nc(Cl)n2C1OC2COP(=O)(O)OC2C1O (centres undefined) | 18.5% (inactive) | – | –
28 | CC1(C)CCCC2(C)C1C(OC(=O)/C=C/C=C/C=O)C=C1COC(=O)C12O (centres undefined) | -16.4% [at 33.1 µM] (inactive) | – | –
29 | C/C(=C\Cc1c(O)c(Cl)c(C)c(C=O)c1O)CC/C=C(\C)[C@H]1CC(=O)C(C)(C)O1 | -18.2% [at 33.1 µM] (inactive) | – | –
30 | C/C=C(/C)C(=O)O[C@@H]1C[C@@H](OC(=O)CC(C)C)C2(C)C3C(=O)C=C(C)C2C3C1(C)C (some centres undefined) | -3.18% [at 33.1 µM] (inactive) | – | –
31 | CN(C)CCOC(C)(c1ccccc1)c1ccc(Cl)cc1 (centres undefined) | 183% (inactive) | – | –
32 | C=C1CC[C@H]2C(=C)CC[C@H]3C(=C)C(=O)O[C@@H]3[C@@H]12 | -24.5% (inactive) | – | –
33 | CCC/C=C/C=C/C1CC(O)C2(O)C(=O)OCC12 (centres undefined) | – | – | 20 µM (active)
34 | O=C(Nc1ccc(N2C(=O)[C@@H]3[C@H](C2=O)[C@@H]2C=C[C@H]3C2)c(Cl)c1)c1ccccn1 | – | inactive | –
35 | FC(F)(F)c1ccccc1-c1cc(C(F)(F)F)c2nc(C3=NOC4(CCCCC4)C3)[nH]c2c1 | – | inactive | –
36 | O=C(Nc1ccccc1Br)NC1CCN(c2ccc(C(F)(F)F)cn2)C1 (centres undefined) | -7.78% (inactive) | – | –
37 | COc1cc2ncnc(Nc3cccc(I)c3)c2cc1OC | – | inactive | –
38 | NS(=O)(=O)Nc1ncnc(OCCOc2ncc(Br)cn2)c1-c1ccc(Br)cc1 | 35% (inactive) | – | –
39 | COC(=O)N1CCC(n2ncc3c(N4CCOCC4)nc(-c4ccc(NC(=O)NC5CC5)cc4)nc32)CC1 | 11.5% (inactive) | – | –
